Source: PubChem BioAssay (several laboratories)
This is a sample that favours compounds with a hit; in the whole collection about 1.3% have one here.
SARS 3CLpro inh: SARS-CoV 3CLpro protease inhibitors, primary screen, biochemical, quenched FRET | recombinant SARS-CoV 3CLpro, quenched FRET peptide cleavage | inhibition, % at 6 µM | 290,000 tested, 0.14% active; in the data active = inhibition above about 12%
Mtb bLac sens: beta-lactam sensitization of Mtb H37Rv, H37Rv. M. tuberculosis H37Rv growth with meropenem, percent inhibition. inhibition, % at 25 µM. 330,000 tested, 0.27% active; call rule not given here;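 also: growth measured after seven days incubation then overnight dye step; 0% = bacteria only wells and 100% = bacteria with antibiotic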
CCHF vOTU inh-1: CCHFV vOTU protease inhibitors, primary screen, biochemical, Pep-AMC substrate, fluorescence; 370,000 tested, 0.55% active; inhibition, % at 11.5 µM; Crimean-Congo hemorrhagic fever virus L polyprotein viral ovarian tumor (vOTU) protease …; AID 651958, 2012; also: 0% = vehicle wells with enzyme and 100% = no enzyme wells
RN4220 kill: growth inhibition of S. aureus RN4220, primary screen, OD600; 330,000 tested, 0.33% active; inhibition, % (concentration not given with the values); 16 h; AID 1259311, 2017; in the data active = inhibition above about 85%;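 also: plate controls were untreated cells for no effect and reference antibiotic for full effect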
MazF activator: activators of E. coli MazEF toxin-antitoxin RNase, primary screen, biochemical, fluorescence, uHTS; Endoribonuclease toxin MazF (Escherichia coli (strain K12)), P0AE70; FAM/BHQ RNA-DNA oligo cleavage fluorescence, 5 h; activation, % at 20 µM; 350,000 tested, 0.32% active; in the data active = activation above about 50%
Target sequence (P0AE70 whole entry, looked up): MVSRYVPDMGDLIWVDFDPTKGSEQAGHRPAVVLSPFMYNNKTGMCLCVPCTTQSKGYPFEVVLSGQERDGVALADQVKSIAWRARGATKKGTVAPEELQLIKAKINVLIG
Sa ugtP lethal: growth inhibition of ugtP-null S. aureus, primary screen, RN4220 ugtP deletion, OD600; 16 h; growth inhibition, % (no concentration beside the values); 330,000 tested, 0.54% active; in the data active = growth inhibition above about 68%;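 also: plate controls were untreated wells for no effect and antibiotic for full effect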
CCHF vOTU inh-2: CCHFV vOTU protease inhibitors, confirmation, biochemical, Pep-AMC substrate, fluorescence; shares compounds with CCHF vOTU inh-1; Recombinant CCHFV vOTU; inhibition, % at 11.5 µM; 1,900 tested, 17% active; AID 686976, 2013
* hit, by the source's call; ? = inconclusive; · = not tested or not shown. Rule as the data show it, unless noted: active = inhibition above about 30%; inactive = the rest.

SMILES	SARS 3CLpro inh	Mtb bLac sens	CCHF vOTU inh-1	RN4220 kill	MazF activator	Sa ugtP lethal	CCHF vOTU inh-2
O=C(O)c1cccc(NC2=C(n3nnc4ccccc43)C(=O)c3ccccc3C2=O)c1	5	7	79*	5	1	2	85*
CCCCn1c(NC(=O)c2ccco2)c(C(=O)OCC)c2nc3ccccc3nc21	4	17	55*	34	4	-9	-97
O=C(NN=Cc1cn(-c2cccs2)nc1-c1ccccc1)c1ccccc1Br	·	·	·	11	·	27	·
COc1cc(C=NNc2nc3ccccc3[nH]2)cc(Br)c1OCC(=O)N(C)C	·	·	·	-6	·	2	·
Cc1ccc2cc(N)ccc2n1	-3	·	-2	0	-3	7	·
CO/N=C(\C(=O)N[C@@H]1C(=O)N2C(C(=O)O)=C(COC(N)=O)CS[C@H]12)c1ccco1	0	17	7	·	-10	·	·
c1ccc2c(c1)NCC1CCCN21 (configuration not stated)	6	-3	37*	2	5	4	-1
O=S(=O)(c1ccccc1)N(CC(F)(F)F)c1ccc(C(O)(C(F)(F)F)C(F)(F)F)cc1	·	·	34*	·	·	·	0
COc1ccc([N+](=O)[O-])cc1C=NNC(=O)Cc1ccccc1	·	·	·	21	·	6	·
O=C(COc1ccc(NC(=O)c2ccccc2)cc1)c1ccccc1	3	-6	31*	5	10	18	-13
CC(=O)N(/N=C1\Sc2ccccc2C1=O)c1ccccc1C	7	18	47*	·	-3	·	38*
Oc1ccc(C=NN2CCCCC2)cc1O	·	·	·	-1	·	1	·
COc1ccc2ccccc2c1C1CC(=O)N2CN(C)CSC2=C1C#N (configuration not stated)	2	-1	79*	9	-1	0	56*
C[N+](C)(CCOc1ccccc1)Cc1ccccc1	·	·	7	·	-4	·	·
Cc1cnc(C(=O)Nc2c(-c3ccccc3)[nH][nH]c2=O)cn1	·	·	21	·	·	·	·
Cc1[nH]c(=O)[nH]c(=O)c1C=NNC(=O)[C@H](C)N	·	·	·	3	·	6	·
O=C(Nc1ccccc1)c1ccc(NCC2CCCO2)c([N+](=O)[O-])c1 (configuration not stated)	-5	4	10	6	5	5	·
COc1ccc(C=NOCC(=O)N=Nc2c(O)[nH]c3ccc(Br)cc23)cc1	·	·	·	-5	·	2	·
CCOc1cc(/C=N/NC(=S)Nc2ccccc2C(F)(F)F)ccc1OCC(=O)N1CCOCC1	3	-5	30*	·	5	·	-2
COc1ccc(C(C)=NNC(=O)CNC(=O)/C=C\c2ccccc2OC)c(OC)c1	·	·	·	1	·	2	·
O=C(O)c1ccc(Cl)c(S(=O)(=O)N(Cc2ccccc2)c2ccc(Cl)cc2)c1	8	2	31*	16	-11	16	14
CC1=NN(c2ccccc2)C(=O)/C1=C\c1cn(-c2ccccc2)nc1C	0	-2	-18	6	0	0	·
COCCNC(=S)Nc1ccc2nsnc2c1	-5	8	100*	·	-2	·	-15
Cc1ccc2[nH]c(O)c(N=Nc3ccccc3C)c2c1	4	0	4	3	6	-6	·
CCCCN1C(=N)N([C@@H](C)CN2CCC[C@H]2CN2C(N)=NC[C@H]2CC(C)C)C[C@H]1Cc1ccccc1	·	0	16	·	22	·	·
SMILES	SARS 3CLpro inh	Mtb bLac sens	CCHF vOTU inh-1	RN4220 kill	MazF activator	Sa ugtP lethal	CCHF vOTU inh-2
CN(C)c1ccc(N/C=C/C(=O)c2ccco2)cc1	4	72	68*	7	-1	-10	-2
CC(O)(c1ccc(F)c(F)c1)c1nc(/C=C/c2ccc(C(F)(F)F)cc2)cs1 (configuration not stated)	·	·	33*	·	·	·	-6
O=C(O)c1ccc(-c2nc(-c3ccccc3)c(-c3cccs3)[nH]2)cc1	3	1	-47	6	14	10	·
COc1ccc(C(=O)NN=Cc2ccc(OC)c(OS(=O)(=O)c3ccccc3)c2)cc1	·	·	·	-3	·	-13	·
O=C(NC1(O)C(=O)c2ccccc2C1=O)c1ccccc1	3	1	49*	0	-5	3	31*
CCCCOCC1CN(CCCC)S(=O)(=O)c2c(cccc2N(C)S(=O)(=O)c2ccc(C)cc2)O1 (configuration not stated)	·	·	32*	·	·	·	-1
C[n+]1ccc(/C=C/c2ccccc2O)c2ccccc21	1	-5	9	5	13	4	·
CN(CC(=O)Nc1ccccc1Cl)C(=O)COC(=O)c1ccc([N+](=O)[O-])s1	·	81	78*	16	-12	8	39*
CCOC(=O)C1C2COc3cc(OC)ccc3C2N2C(=O)N(c3ccc(F)cc3)C(=O)[C@]12C (some centres not stated)	·	·	·	5	·	1	·
O=C(NC1(O)C(=O)c2ccccc2C1=O)c1c(Cl)cccc1Cl	2	62	62*	-2	-12	-3	14
COC1(NC(=O)c2ccccc2)C(C)=CC(=O)C=C1C	-3	0	10	1	1	0	·
Oc1ccc2c3c1OC1c4oc5ccccc5c4C[C@@]4(O)C(C2)N(CC2CC2)CC[C@]314 (some centres not stated)	·	·	·	4	·	4	·
O=c1cc(-c2ccc(O)cc2)oc2cc(O)cc(O)c12	·	-9	8	8	0	-9	·
O=C1C2C3C=CC(C4CC34)C2C(=O)N1N=Cc1ccc(-c2ccc(F)cc2[N+](=O)[O-])o1 (configuration not stated)	·	·	·	4	·	6	·
O=C1C(=NO)CCc2ccccc21	·	·	69*	·	0	·	82*
COc1cc2c(cc1OC)CN(CC(=O)Nc1ccc(C)c(C)c1)CC2	-2	?	-4	-3	-3	-2	·
CC(=O)N1CCc2cc(S(=O)(=O)NC(C(=O)Nc3ccc4c(c3)OCCO4)C(C)C)ccc21 (configuration not stated)	2	-1	30*	2	10	12	-7
Cc1ccc(N2C(=O)[C@@H]3[C@H](C2=O)C2c4ccccc4C=CN2[C@@H]3C(=O)c2ccco2)cc1 (some centres not stated)	3	·	78*	·	-18	·	101*
O=C(COC(=O)Cc1ccc(Cl)cc1Cl)NC1CC1	·	6	32*	6	3	0	-11
CCN(CC)c1nc(N)c2c(N)n(-c3ccccc3C)c(=S)c(C#N)c2c1C#N	-2	-9	34*	-2	5	-6	39*
CC(C)C(=O)Nc1ccc(C(=O)N/N=C/c2cc(Br)cc(Br)c2O)cc1	0	2	32*	·	-50	·	-3
COc1cccc(-c2cc(C(F)(F)F)nc(N3CCOCC3)n2)c1	-2	3	4	5	-2	55	·
COC(=O)CCC(=O)OC1(C)C(=O)C2=CN(C(CO)CO)C(c3ccc(OC)cc3)=CC2=C(Br)C1=O (configuration not stated)	·	1	31*	·	·	·	18
